Measured values from PubChem BioAssay (EPA / NIEHS).
Records with an inconclusive call do not appear. Active and inactive are the calls of the source. Rule for the calls, unless noted: active = hit-call score of the fitted dose curve at least 0.9, where 1 is the maximum; inconclusive = response in the unintended direction; inactive = score below 0.9.

Tests used:
[1] = TOX21_p53_BLA_p2_viability: Viability Assessment in the Tox21 HCT-116 p53 Agonism Beta-lactamase Assay, Phase 2 (AID 2283591);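 note: compound exposure lasted 16 h at 37 °C; actives lower the ATP signal meaning cytotoxicity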
How it was run: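 Cytotoxicity readout: CellTiter-Glo ATP luminescence, 30 min at room temperature, after the beta-lactamase read. Cells were HCT116 exposed 16 h at 37C to compounds pin-transferred at 217-fold dilution from DMSO stocks.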

[2] = biological target: Cellular tumor antigen p53 (Homo sapiens) (UniProt P04637); experiment: TOX21_p53_BLA_p2_ratio: Tox21 HCT-116 p53 Agonism Beta-lactamase Assay, Ratio, Phase 2 (AID 2283592)
Sequence of Cellular tumor antigen p53 (Homo sapiens) (P04637 whole entry, looked up): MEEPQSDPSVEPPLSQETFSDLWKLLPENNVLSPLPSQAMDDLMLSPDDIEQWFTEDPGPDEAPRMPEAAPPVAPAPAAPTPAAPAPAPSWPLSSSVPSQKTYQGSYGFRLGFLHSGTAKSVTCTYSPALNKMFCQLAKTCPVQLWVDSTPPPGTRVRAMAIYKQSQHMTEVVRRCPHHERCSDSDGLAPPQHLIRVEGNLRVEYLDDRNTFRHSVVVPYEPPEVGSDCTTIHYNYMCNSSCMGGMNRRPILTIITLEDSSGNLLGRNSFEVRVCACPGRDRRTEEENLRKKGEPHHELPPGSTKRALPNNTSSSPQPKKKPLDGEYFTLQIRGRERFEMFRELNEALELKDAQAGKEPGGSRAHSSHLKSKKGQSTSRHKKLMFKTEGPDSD
How it was run: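 Human colon HCT116 cells with an inducible p53 beta-lactamase reporter are exposed to test chemicals for 16 h at 37C. Reporter induction is read as the 460/530 nm emission ratio after CCF4-AM loading, normalized to DMSO.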

[3] = TOX21_p53_BLA_p3_viability: Viability Assessment in the Tox21 HCT-116 p53 Agonism Beta-lactamase Assay, Phase 3 (AID 2283593);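 note: cells exposed to compound for 16 h before reading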
How it was run: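 Cellular ATP was quantified by CellTiter-Glo luminescence, read after 30 min at room temperature. Beforehand, HCT116 cells (4000/well) received compound 5 h post-seeding, 217-fold diluted from DMSO, then incubated 16 h at 37C.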

[4] = biological target: Cellular tumor antigen p53 (Homo sapiens) (UniProt P04637); experiment: TOX21_p53_BLA_p3_ratio: Tox21 HCT-116 p53 Agonism Beta-lactamase Assay, Ratio, Phase 3 (AID 2283596)
How it was run: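 HCT116 p53-bla cells (4000/well) given compound in DMSO (217-fold dilution) after 5 h, incubated 16 h at 37C. CCF4-AM substrate 2 h at room temperature; 460/530 nm emission ratio, gain fitted against DMSO.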

[5] = biological target: Cellular tumor antigen p53 (Homo sapiens) (UniProt P04637); experiment: TOX21_p53_BLA_p4_ratio: Tox21 HCT-116 p53 Agonism Beta-lactamase Assay, Ratio, Phase 4 (AID 2283601)
How it was run: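 Signal is the blue/green (460nm/530nm) ratio of cleaved versus uncleaved CCF4-AM substrate, read after 2 h substrate loading. Cells were HCT116 carrying the p53-responsive beta-lactamase reporter, dosed 16 h at 37C, 5% CO2; CellTiter-Glo measured in parallel.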

[6] = biological target: Cellular tumor antigen p53 (Homo sapiens) (UniProt P04637); experiment: TOX21_p53_BLA_p5_ratio: Tox21 HCT-116 p53 Agonism Beta-lactamase Assay, Ratio, Phase 5 (AID 2283599)
How it was run: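 Beta-lactamase reporter ratio (blue 460 nm over green 530 nm, 405 nm excitation) after 2 h CCF4-AM loading, in HCT-116 cells exposed 16 h at 37 C to compounds pinned at 217-fold dilution. Increases relative to DMSO baseline scored.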

[7] = TOX21_p53_BLA_p4_viability: Viability Assessment in the Tox21 HCT-116 p53 Agonism Beta-lactamase Assay, Phase 4 (AID 2283597);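 note: hits lower the luminescence signal meaning cytotoxicity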
How it was run: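 Luminescent ATP readout (CellTiter-Glo, 30 min, room temperature) in the same wells as the p53 bla ratio. HCT116 cells were treated for 16 h at 37C with DMSO-dissolved compounds.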

[8] = TOX21_p53_BLA_p5_viability: Viability Assessment in the Tox21 HCT-116 p53 Agonism Beta-lactamase Assay, Phase 5 (AID 2283600)
How it was run: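 Seeded cells (4000/well) settle 5 h before compound addition. Plates then incubate 16 h at 37C, receive FRET substrate for 2 h, and finally CellTiter-Glo, with luminescence measured after a 30 min room-temperature incubation.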

PGR (gene 5241) [9] = biological target: PGR (gene 5241) (UniProt P06401); experiment: TOX21_PR_BLA_Followup_Antagonist_ratio: Tox21 HEK293 Progesterone Receptor (PR) Antagonism Beta-lactamase Follow-Up Assay, Ratio (AID 2283934)
Sequence of PGR (gene 5241) (P06401 whole entry, looked up): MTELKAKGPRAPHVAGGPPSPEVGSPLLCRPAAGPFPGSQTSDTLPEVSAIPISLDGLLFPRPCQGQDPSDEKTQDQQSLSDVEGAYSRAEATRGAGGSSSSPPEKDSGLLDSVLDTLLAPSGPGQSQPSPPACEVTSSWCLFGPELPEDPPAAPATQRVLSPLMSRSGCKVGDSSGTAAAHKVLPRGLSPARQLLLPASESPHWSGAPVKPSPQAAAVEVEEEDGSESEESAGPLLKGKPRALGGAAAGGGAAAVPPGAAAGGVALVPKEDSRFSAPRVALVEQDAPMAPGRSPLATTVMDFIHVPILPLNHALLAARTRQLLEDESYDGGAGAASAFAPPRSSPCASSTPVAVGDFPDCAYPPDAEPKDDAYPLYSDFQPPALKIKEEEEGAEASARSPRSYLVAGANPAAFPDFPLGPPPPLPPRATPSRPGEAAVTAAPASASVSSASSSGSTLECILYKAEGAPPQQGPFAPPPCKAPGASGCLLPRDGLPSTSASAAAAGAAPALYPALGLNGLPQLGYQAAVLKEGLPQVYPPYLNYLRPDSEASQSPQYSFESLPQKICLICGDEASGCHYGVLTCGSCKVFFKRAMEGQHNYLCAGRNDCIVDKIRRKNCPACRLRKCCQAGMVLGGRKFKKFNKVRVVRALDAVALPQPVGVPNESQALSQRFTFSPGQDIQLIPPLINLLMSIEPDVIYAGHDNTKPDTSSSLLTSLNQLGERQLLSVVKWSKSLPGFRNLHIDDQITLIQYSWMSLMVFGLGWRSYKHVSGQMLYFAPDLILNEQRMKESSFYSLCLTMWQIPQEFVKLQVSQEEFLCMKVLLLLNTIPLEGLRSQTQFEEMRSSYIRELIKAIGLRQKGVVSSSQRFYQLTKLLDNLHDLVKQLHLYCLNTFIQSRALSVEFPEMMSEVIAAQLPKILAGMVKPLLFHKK
How it was run: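 PR-UAS-bla HEK293T cells, 3,000/well in 2% charcoal-stripped FBS, given compound plus 1nM R5020 agonist for 16 hr at 37C. Beta-lactamase FRET substrate 2 hours, ratio cleaved/uncleaved fluorescence; viability by CellTiter-Glo in same wells.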

[10] = TOX21_PR_BLA_Followup_Agonist_viability: Viability Assessment in the Tox21 HEK293 Progesterone Receptor (PR) Agonism Beta-lactamase Follow-Up Assay (AID 2283935);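 note: signal loss means lower viability so actives are cytotoxic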
How it was run: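 PR-UAS-bla HEK293T cells in 2% charcoal-stripped FBS medium, plated 6 hr before compound addition, exposed 16 hr at 37C. Viability read by CellTiter-Glo ATP luminescence after 30 min at room temperature, in the same wells as the beta-lactamase readout.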

[11] = TOX21_PR_BLA_Followup_Antagonist_viability: Viability Assessment in the Tox21 HEK293 Progesterone Receptor (PR) Antagonism Beta-lactamase Follow-Up Assay (AID 2283936);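 note: hits lower the luminescence signal meaning cytotoxicity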
How it was run: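 PR-UAS-bla HEK293T cells (3,000/well, 2% charcoal-stripped FBS) given compound plus R5020 agonist, 16 h at 37C. CellTiter-Glo added after bla read, 30 min at room temperature; luminescence loss indicates cytotoxicity.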

PGR (gene 5241) [12] = biological target: PGR (gene 5241) (UniProt P06401); experiment: TOX21_PR_LUC_Followup_Agonist: Tox21 HEK293 Progesterone Receptor (PR) Agonism Luciferase Follow-Up Assay (AID 2283937; active = hit-call score of the fitted dose curve at least 0.9, where 1 is the maximum; inactive = score below 0.9)
How it was run: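 HEK293-PR-A-luc cells, conditioned 5 days in 10% charcoal-stripped FBS medium, seeded 3,000/well for 5 h, then compound-treated 16 h at 37C. ONE-Glo luminescence read after 30 min at room temperature; gain of signal versus DMSO.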

PGR (gene 5241) [13] = biological target: PGR (gene 5241) (UniProt P06401); experiment: TOX21_PR_LUC_Followup_Antagonist: Tox21 HEK293 Progesterone Receptor (PR) Antagonism Luciferase Follow-Up Assay (AID 2283938);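 note: curve fitted upward as signal gain over DMSO baseline despite antagonist label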
How it was run: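 Luciferase reporter in HEK293-PR-A-luc cells: 16 h compound treatment at 37C, ONE-Glo luminescence detection, DMSO as negative control and baseline.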

[14] = TOX21_PR_LUC_Followup_Agonist_viability: Viability Assessment in the Tox21 HEK293 Progesterone Receptor (PR) Agonism Luciferase Follow-Up Assay (AID 2283941);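 note: loss of signal means cytotoxicity so actives lower viability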
How it was run: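 HEK293-PR-A-luc cells, kept in 10% charcoal-stripped FBS medium, were treated with compounds for 16 h at 37C. Viability read as cellular ATP by luciferase-coupled luminescence; loss of signal indicates cytotoxicity.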

Measured: AC50

c1ccccc1
inactive: [1] | [2] | [3] | [4] | [5]

O=[N+]([O-])/C=C/c1ccccc1
inactive: [1] | [3] | [4] | [6] | [5]
active: [2] 12 µM

Clc1ccccc1-c1ccccc1Cl
active: [3] 62.2 µM
inactive: [1] | [2] | [4] | [6] | [5]

C1CCC2CCCCC2C1 (configuration not stated)
inactive: [1] | [2] | [3] | [4] | [6] | [5]

C=CC(=O)OC(C)(C)C
inactive: [1] | [2] | [4] | [7] | [6] | [8]

CCCCCCCCCCCOC(=O)c1ccccc1C(=O)OCCCCCCCCCCC
inactive: [1] | [2] | [4] | [7] | [6] | [8] | [5]

O=C(NCc1cccnc1)Nc1ccc([N+](=O)[O-])cc1
inactive: [1] | [2] | [3] | [7] | [6] | [8] | [5]

CC(=O)OCC1=C(C(=O)O)N2C(=O)[C@@H](N)[C@H]2SC1
inactive: [1] | [2] | [3] | [6]

Cc1nnc2n1-c1ccc(Cl)cc1C(c1ccccc1Cl)=NC2
inactive: [1] | [2] | [3] | [7] | [8]

CCOP(=S)(OCC)Oc1cc(C)nc(N(CC)CC)n1
inactive: [1] | [2] | [3] | [7] | [8] | [5]

ClCC(Br)CBr (configuration not stated)
inactive: [1] | [2] | [3] | [7] | [8]

CC(=O)[C@H]1CC[C@H]2[C@@H]3CC[C@H]4C[C@](C)(O)CC[C@]4(C)[C@H]3CC[C@]12C
inactive: [1] | [2] | [3] | [7] | [6] | [5]

CC[C@H]1[C@@H]2C[C@H]3[C@@H]4N(C)c5ccccc5[C@]45C[C@@H](C2C5O)N3[C@@H]1O (some centres not stated)
inactive: [1] | [2] | [3] | [7] | [8] | [5]

O=[N+]([O-])c1ccc2ccc3cccc4ccc1c2c34
inactive: [1] | [2] | [3] | [6] | [8] | [5] | [10] | [11] | PGR (gene 5241) [12] | [14]
active: PGR (gene 5241) [9] 12.2 µM | PGR (gene 5241) [13] 13 µM

Nc1nc(N)c(N)c(N)n1
inactive: [1] | [2] | [4] | [7]

C=CC=O
inactive: [1] | [2] | [4] | [7] | [6] | [8]
